Screening data from PubChem BioAssay.
TGFb SMAD3 inh – TGF-b pathway inhibition; HepG2 CAGA-GFP TGF-b/SMAD3 reporter, GFP fluorescence, 18 h; TGF-beta stimulated, 500 pg/mL final; Potency, µM (titrated, usually from 46.1 µM), for inactives: at the top dose activity, negative = inhibition, usual class: inhibitors; 410,000 tested, 1.2% active; AID 588855; note: potency is the fitted concentration of half-maximal effect; % is set by controls: 0 for no effect and ±100 for the full control effect; nearly all actives have a fitted effect of over 65% in size
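Using HEPG2 CAGA-GFP reporter cells at 1000 cells/well, we pinned test compounds, stimulated with recombinant TGF-beta (500 pg/mL final) and measured total well GFP after 18 h.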
DT40 TDP1 CPT – growth inhibition of DT40 Tdp1-/-;hTDP1 cells with camptothecin (screen for TDP1 inhibitors). 420,000 tested, 12% active. Potency, µM (series often up to 46.2 µM), inactives show top-dose activity change, negative = growth inhibition, usual class: inhibitors. chicken DT40 Tdp1-/-;hTDP1 cells + 20 nM CPT, ATP luminescence, 48 h; note: potency is the fitted concentration of half-maximal effect; % is set by controls: 0 for no effect and ±100 for the full control effect; nearly all actives have a fitted effect of over 55% in size
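Chicken DT40 Tdp1-/- cells stably complemented with human TDP1 were seeded at 400 cells/well in medium containing 20 nM camptothecin, exposed to pin-transferred compounds, and grown at 37 °C for at least 48 hr. Viability was read as ATP luminescence.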
HepG2 tox – kills HepG2 cells in TGF-b inhibitor counter-screen; HepG2 CAGA-GFP viability, ATP luminescence, 18 h; Potency, µM (highest dose often 46.1 µM), for inactives: top-dose activity change, negative = cytotoxicity, actives largely listed as cytotoxic; 410,000 tested, 0.76% active; note: potency is the fitted concentration of half-maximal effect
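HepG2 CAGA-GFP cells (1000/well, DMEM with 1% FBS) received compound, then TGF-beta at 500 pg/mL final, and were incubated 18 hours at 37 degrees C. Viability was read by CellTiter-Glo luminescence. Media-only wells were set as complete cell-killing and DMSO as no toxicity.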
DT40 TDP1 no CPT – qHTS for Inhibitors of human tyrosyl-DNA phosphodiesterase 1 (TDP1): qHTS in cells in absence of CPT. DT40 Tdp1-/- hTDP1 cells, no CPT, ATP luminescence, 48 h. 420,000 tested, 15% active. Potency, µM (series often up to 46.2 µM), without a hit: top-dose activity change, negative = growth inhibition, usual class: inhibitors; note: potency is the fitted concentration of half-maximal effect; % is set by controls: 0 for no effect and ±100 for the full control effect; nearly all actives have a fitted effect of over 55% in size
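Camptothecin absent (DMSO only). Human TDP1-complemented DT40 knockout cells, 400 cells/well, 37 °C for minimum 48 hr; ATP measured via CellTiter-Glo, 30 min dark incubation, luminescence.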
TDP1 inh – blocks human tyrosyl-DNA phosphodiesterase 1; recombinant TDP1, AlphaScreen DNA substrate cleavage; Potency, µM (doses to about 130 µM), for the others: top-dose activity change, negative = inhibition, usual class: inhibitors; 350,000 tested, 0.28% active; note: potency is the fitted concentration of half-maximal effect; % is set by controls: 0 for no effect and ±100 for the full control effect; nearly all actives have a fitted effect of over 40% in size
Target sequence (Q9NUW8 whole entry, looked up): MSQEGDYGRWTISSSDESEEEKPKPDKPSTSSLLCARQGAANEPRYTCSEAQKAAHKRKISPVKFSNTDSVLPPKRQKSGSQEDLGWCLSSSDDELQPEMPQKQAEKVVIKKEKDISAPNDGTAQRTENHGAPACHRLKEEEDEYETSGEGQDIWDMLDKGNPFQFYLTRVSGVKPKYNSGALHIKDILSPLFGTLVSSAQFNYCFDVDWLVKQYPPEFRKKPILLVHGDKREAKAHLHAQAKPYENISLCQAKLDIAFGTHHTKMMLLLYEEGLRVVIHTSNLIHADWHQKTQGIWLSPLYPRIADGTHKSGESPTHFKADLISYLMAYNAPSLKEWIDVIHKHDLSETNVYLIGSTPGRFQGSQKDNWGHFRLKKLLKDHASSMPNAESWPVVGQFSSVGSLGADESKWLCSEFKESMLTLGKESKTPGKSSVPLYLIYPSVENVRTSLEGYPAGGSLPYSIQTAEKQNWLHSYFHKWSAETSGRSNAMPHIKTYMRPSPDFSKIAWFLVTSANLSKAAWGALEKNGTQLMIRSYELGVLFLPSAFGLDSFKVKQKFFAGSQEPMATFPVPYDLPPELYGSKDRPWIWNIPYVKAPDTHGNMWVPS
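E. coli-derived human Tdp1, 1 nM final. Cpd preinc 15 min RT; substrate 15 nM final, 5 min RT; AS bead mix 10 ug/ml final, 10 min RT. Signal loss = tyrosine-FITC cleavage. No-enzyme wells = max signal.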
IL1B secr inh – inflammasome signaling inhibition, IL-1 beta readout; THP-1 LPS/ATP IL-1B secretion, AlphaLISA, 16 h; active compounds read low; 360,000 tested, 4.7% active; activity change, % at 57.5 µM; in the data active = activity change below about -50%; inconclusive = mostly about -30% to -49%; note: % is set by controls: 0 for no effect and ±100 for the full control effect
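Secreted IL-1B measured by AlphaLISA bead assay after 16 h compound exposure of THP-1 cells; compounds (final up to 57.5 uM) added 1 h before LPS (250 ng/mL) and ATP (1.25 mM) stimulation; lower signal means less secretion.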
An asterisk follows results filed as active; i = inactive; ? = inconclusive; / = no result shown; [ ] = dose if it differs, or a comment. Compounds with a hit are over-represented: about 18% of the library has one in this group of screens. Unless noted, calls come from the whole dose curve; as a rule, active = well fitted curve in the direction sought with a large enough effect; inconclusive = small, poorly fitted or top-dose-only effect, or another doubt; inactive = no such curve, though single readings can be large; an effect the other way counts as inactive or inconclusive.

SMILES	TGFb SMAD3 inh	DT40 TDP1 CPT	HepG2 tox	DT40 TDP1 no CPT	TDP1 inh	IL1B secr inh
O=C(Cc1ccc(Cl)cc1)Nc1cccc(-c2nnc(-c3ccco3)o2)c1	25%	?	5%	?	0%	29
Cn1c(=O)c2c(nc(CN3CCc4ccccc4C3)n2CC(=O)c2ccccc2)n(C)c1=O	7.9µM*	18µM*	-31%	26µM*	/	10
Cc1ccnc2c1ccc1ccccc12	-7%	-4%	-16%	9%	/	-26
CCOC(=O)c1c(NC(=O)c2ccc(S(=O)(=O)N3CCC(C)CC3)cc2)sc2c1CCN(CC)C2	49%	13µM*	-92%	21µM*	10%	/
O=C(COC(=O)CCSc1ccccc1)Nc1ccccc1	6%	5%	-28%	-27%	-1%	28
Cc1ccc(S(=O)(=O)N2CCN(Cc3ccccc3Cl)CC2)cc1	?	?	-1%	18µM*	-9%[12.3 µM]	/
CC(C)c1cccc(-c2ccc3c(c2)S(=O)(=O)c2cccc(C(=O)NCc4ccccc4Cl)c2C3=O)c1	-14%	2.6µM*	-34%	6.5µM*	-1%	18
Cc1cc(Cl)ccc1NC(=O)COC(=O)c1cc([N+](=O)[O-])ccc1N1CCOCC1	1%	-11%	3%	?	0%	?
COc1cccc(C(c2nnnn2C(C)(C)C)N2CCN(C/C=C/c3ccccc3)CC2)c1OC (configuration not stated)	?	?	-4%	16µM*	/	-9
CC(C)COC(=O)COc1cc(Cl)c(Cl)cc1Cl	/	/	/	/	50µM*	/
COC(=O)[C@]1(C)CCC[C@@]2(C)C3CC[C@@]4(C)C[C@]3(CCC21)CC(=O)N4C (some centres not stated)	-18%	?	-26%	?	2%	-5
Cc1ccc(S(=O)(=O)Nc2ccc(-c3ccc(N4CCCCCC4)nn3)cc2)cc1C	30%	2.9µM*	-27%	-49%	4%	/
O=C(O)c1ccc(-c2cccc([N+](=O)[O-])c2)o1	4%	7%	1%	30%	/	0
COc1ccc(C2C(C#N)=C(N)N(c3ccccc3)C3=C2C(=O)CCC3)cc1Cn1cc([N+](=O)[O-])cn1 (configuration not stated)	?	?	-10%	?	3%	-74*
CCc1ccc(CNC(=O)c2c(C)oc3ncn(CC(C)C)c(=O)c23)cc1	3%	?	-26%	16µM*	-5%	/
O=C(NCCN1CCOCC1)c1cnn(-c2nccc(-c3ccccc3F)n2)c1C1CC1	/	7%[9.04 µM]	/	-10%	/	/
CCc1cccc2cc3c(N)c(C(=O)Nc4ccc(S(=O)(=O)N5CCCC5)cc4)sc3nc12	43%	?	-14%	8.2µM*	-2%	-15
CCc1ccc(-c2cn(-c3nc(C)cc(C)n3)c(=N)o2)cc1	?	?	-118%	?	1%	-59*
Cc1ccc([N+](=O)[O-])cc1S(=O)(=O)Nc1ccc(C(=O)N2CCN(C(=O)c3ccco3)CC2)cc1	-2%	-16%	-12%	-1%	/	28
CC(C)c1nnc(NC(=O)c2nc(SCc3ccc(F)cc3)ncc2Cl)s1	-13%	-20%	-20%	-3%	-2%	/
CCc1ccccc1Nc1nn2c(=O)c3ccc(C(=O)Nc4ccc(OC)cc4)cc3nc2s1	?	21µM*	-13%	13µM*	6%	/
NC(=O)c1nc(N2CCOCC2)nc(N2CCOCC2)n1	-32%	14µM*	-23%	14µM*	-5%	-8
O=C(NCCc1ccccc1)c1nccc2ccccc12	-7%	-16%	-14%	-14%	-5%	6
CCOC(=O)C1=C(COc2ccccc2)NC(=O)NC1c1ccc2ccccc2c1 (configuration not stated)	?	18µM*	-47%	21µM*	/	-5
COc1ccc(S(=O)(=O)N2CCCC2CNC(=O)C(=O)NCCc2ccccc2)cc1 (configuration not stated)	0%	7.3µM*	-26%	7.3µM*	-3%	25
SMILES	TGFb SMAD3 inh	DT40 TDP1 CPT	HepG2 tox	DT40 TDP1 no CPT	TDP1 inh	IL1B secr inh
Cn1nc(C(=O)NNc2c(F)c(F)cc(F)c2F)c2ccccc2c1=O	-4%	-16%	3%	1.5µM*	1%	42
Cc1ccc(C(=O)NCC(=O)NCC(=O)OCc2ccc(Oc3ccc([N+](=O)[O-])cc3)cc2)cc1	3%	?	5%	21µM*	/	-17
CC(C)c1nn2c(=O)cc(COC(=O)c3ccccc3NC(=O)c3cccs3)nc2s1	1%	7.3µM*	3%	7.3µM*	-1%	/
CN(CCO)C(=O)c1cn(C2CCN(Cc3cccc(C(F)(F)F)c3)CC2)nn1	/	9%	/	-18%	/	/
N#C/C(=C\c1cccn1S(=O)(=O)c1cccc([N+](=O)[O-])c1)S(=O)(=O)c1ccc(F)cc1	-15%	?	-5%	?	/	38
CC(=O)Nc1cccc(-c2ccnc3c2CC(C)(C(=O)NCc2ccc(N(C)C)cc2)O3)c1 (configuration not stated)	?	3.3µM*	-23%	2.9µM*	/	9
COC(=O)[C@@H](N)Cc1ccc(O)c(O)c1	3%	27µM*	7%	?	-10%	45
CCN(C1CCCCC1)S(=O)(=O)CCNC(=O)c1ccc(OC)cc1	3%	?	1%	?	/	-6
O=[N+]([O-])c1ccc(NN=CC2CCCCCC2)c([N+](=O)[O-])c1	/	15µM*	/	13µM*	/	20
CCN1C(=NCc2ccc(OC)cc2)N[C@@H](c2ccccc2)C(C(=O)OC)=C1C	?	?	-19%	?	/	-24
CCC(CO)Oc1cc(NCc2cccc(O)c2)c2ncn(C(C)C)c2c1 (configuration not stated)	-2%	23µM*	4%	?	2%	37
COc1ccccc1CNC(=O)c1nnn(CC(=O)Nc2c(C)cccc2C)c1N	-7%	-3%	4%	6%	-4%	/
c1ccc(OCCCCn2cnc3ccccc32)cc1	?	?	-29%	18µM*	4%	-20
O=[N+]([O-])c1nn(-c2ccc3c(c2)OCCO3)n(O)c1=NCc1ccccc1Cl	-1%	-28%	-13%	?	2%	-20
CCC(=O)NC(c1ccc([N+](=O)[O-])cc1)c1c(O)ccc2ccccc12 (configuration not stated)	-16%	20µM*	-28%	?	6%	?
CC1(O)/C=C\C=C(\CO)C2CC(C)(C)C2(O)CC1 (configuration not stated)	/	-6%[9.04 µM]	/	1%[9.04 µM]	2%	/
Nn1cnnc1N/N=C/c1cc(Br)cc(Br)c1O	-33%	?	-39%	?	13%	-67*
CC(=O)OCCn1c([N+](=O)[O-])cnc1C=[N+]([O-])C1CCCCC1	-1%	-6%	-19%	-11%	/	0
